In PubChem BioAssay (NCI) one finds growth inhibition data, which are given here for 8 compounds.

This test in a line: NCI Yeast Anticancer Drug Screen. Data for the CLN2oe strain (AID 163).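 Note: 0% = growth of vehicle-only control cultures.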 The note with it: S. cerevisiae CLN2oe strain, hits give high values. The method, then:
Growth inhibition of yeast strains with defined genetic alterations is measured as a screen for potential anti-cancer activity. Selected strains with alterations in DNA damage repair or cell cycle control were exposed to compounds and growth inhibition was measured relative to vehicle treated controls. The strain used in this assay is CLN2oe

Compounds without any hit were thinned out: in the full panel of roughly 79,000, 15% have a hit. A number with no mark means an inactive call. Calls of active or inactive are those of the source. Cut-off read from the data, not from the text of the source: active = growth inhibition above about 70%; inactive = the rest.

Take `CCOC(=N)c1ccc(O)c(OC)c1`: the growth inhibition (at 1.2 µM) was -2%; the growth inhibition (at 3.7 µM) was -5%; the growth inhibition (at 11.0 µM) is 1%; the growth inhibition (at 33.0 µM) was -3%; the growth inhibition (at 100.0 µM) is -1%.
Consider `O=C(c1ccc([N+](=O)[O-])cc1)C1N=NCC1c1ccccc1` (stereo not given), for which the growth inhibition (at 1.2 µM) is 0%; the growth inhibition (at 3.7 µM) is 2%; the growth inhibition (at 11.0 µM) was 4%; the growth inhibition (at 33.0 µM) is 9%; the growth inhibition (at 100.0 µM) is 54%.
As for `COc1cc2cc3c4cc(OC)c(OC)cc4cc[n+]3c(C)c2cc1OC`, the growth inhibition is, setting by setting: (at 1.2 µM) -22%; (at 3.7 µM) -35%; (at 11.0 µM) -28%; (at 33.0 µM) -39%; (at 100.0 µM) -5%.
On the same counts, the results for `COc1ccc([N+](=O)[O-])c2c(NCCCN(C)C)c3ccccc3nc12` are -3%, 3%, 2%, 8% and 25%.
The like results for `CC(C)=NOC(=O)Nc1ccc(Cl)cc1` were, in that order, -30%, -18%, -6%, 8% and 38%.
In the case of `COC(=O)Nc1cn2ccc(C(Cl)=C(Cl)Cl)cc2n1`, the growth inhibition (at 1.2 µM) was 42%; the growth inhibition (at 3.7 µM) was 27%; the growth inhibition (at 11.0 µM) is 35%; the growth inhibition (at 33.0 µM) was 21%; the growth inhibition (at 100.0 µM) is 18%.
Take `Cc1csc(=S)n1OC(=O)NC1CCCCC1`: the growth inhibition runs as follows: (at 1.2 µM) -6%; (at 3.7 µM) 99% (active); (at 11.0 µM) 100% (active); (at 33.0 µM) 100% (active); (at 100.0 µM) 100% (active).
As to `O=C1c2cccnc2C(=O)C2C3C=CC(C3)C12` (stereo not given), the growth inhibition by setting is: (at 1.2 µM) 10%; (at 3.7 µM) 16%; (at 11.0 µM) 30%; (at 33.0 µM) 75% (active); (at 100.0 µM) 97% (active).
